Measured values: PubChem BioAssay (EPA / NIEHS)
The source made the active and inactive calls. How the source made its calls: active means hit-call score of the fitted dose curve at least 0.9, where 1 is the maximum; inactive means score below 0.9.

Assay: CCTE_Shafer_MEA_dev_network_spike_number: CCTE's Neural Network Formation Assay for Number of Network Spikes, Shafer Lab (AID 2284048);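 further: synchronized bursts across electrodes counted on days 5 7 9 12 and integrated as AUC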
Method: CCTE_Shafer_MEA_dev assay is conducted using Axion Biosystems 48 well microelectrode array (MEA) plates and Maestro recording system. Each well of the MEA plate contains a grid of 16 microelectrodes embedded in the culture surface. Electrically active cells, such as neurons, can be cultured over the electrodes, and electrical activity in these cells can be recorded extracellularly. The spontaneous firing of neurons is captured from each electrode on a microsecond timescale providing both temporally and spatially precise data. […] The CCTE_Shafer_MEA_dev assay uses primary cultures of rat cortical neurons. Recordings are made on days post-plating 5, 7, 9 and 12. As these cultures mature over time, neural networks develop functional activity and form cohesive networks in which electrical activity can be highly coordinated. CCTE_Shafer_MEA_dev_network_spike_number is 1 of 19 assay components of the CCTE_Shafer_MEA_dev assay. It measures the number of network spikes (temporally-clustered groups of action potential firing across multiple electrodes) during a recording in a microelectrode array (MEA) using Axion Biosystems Maestro 768 channel amplifier with the AxIS adaptive spike detector. To collapse across multiple recordings made on days post-plating 5, 7, 9 and 12, the trapezoidal area-under-the-curve of the component is calculated.Data from the assay component CCTE_Shafer_MEA_dev_network_spike_number was analyzed into 1 assay endpoint. This assay endpoint, CCTE_Shafer_MEA_dev_network_spike_number, was analyzed in the negative analysis fitting direction relative to DMSO as the negative control and baseline of activity. Using a type of functional reporter, gain or loss-of-signal activity can be used to understand electrical activity.
On the day prior to culture, each well was coated thoroughly with 150 uL of 0.05% polyethyleneimine (PEI, Sigma Cat P3143) in 50 mM HEPES (Sigma Cat H7523) at a pH of 8. The plate was incubated at 37C for one hour. PEI was rinsed out with 500 uL of sterile water three times. Plates were stored at 4C until the day of culture. This culture was plated at a seeding density of 1.5 x 10^5 cells/well on a 48-well MEA plate, prepared as described above. Cells were administered via a 25 uL media/laminin ([…]; Sigma Cat L2020-1MG) drop directly onto the microelectrode array, as adding the cells with the laminin results in better attachment than pre-coating with laminin. After 2 hours, an additional 475 uL of cortical media was added and the cells returned to the incubator. Exposure starts at day 0 of plating and is continued over twelve days of network development until the experiment is terminated. Cells are fed with fresh medium on DIV 5 and 9, following the recordings on those days. The entire volume of media in the well is exchanged and any vehicle or compound treatment is renewed. Complete details are found in OP-NHEERL/ISTD/SBB/TJS/2015-03-r0 (available on request, email shafer.tim@epa.gov). Measurement of the electrical activity is non-invasive, and recordings can be made from the same plate over multiple different days of the culture. In cortical neurons, this allows for the measurement of extracellular action potentials over the period during which networks form in the MEA plate.

outcome, inactive:
O=P(OC(CCl)CCl)(OC(CCl)CCl)OC(CCl)CCl, COc1ccc(-n2nc(C(F)F)cc2-c2ccc(S(C)=O)cc2)cc1 (stereo not given), CNCc1ccc(NC(=O)c2c[nH]c3c2C(=O)CCC3)cc1, CCC(C)(C)C(=O)O[C@H]1C[C@@H](C)C=C2C=C[C@H](C)[C@H](CC[C@@H]3C[C@@H](O)CC(=O)O3)[C@H]21, CC[C@H]1OC(=O)[C@H](C)[C@@H](O[C@H]2C[C@@](C)(OC)[C@@H](O)[C@H](C)O2)[C@H](C)[C@@H](O[C@@H]2O[C@H](C)C[C@H](N(C)C)[C@H]2O)[C@](C)(O)C[C@@H](C)C(=O)[C@H](C)[C@@H](O)[C@]1(C)O, O=C1CCC(N2C(=O)c3ccccc3C2=O)C(=O)N1 (stereo not given), NC(=O)NO, Nc1nc2ncc(CNc3ccc(C(=O)N[C@@H](CCC(=O)O)C(=O)O)cc3)nc2c(=O)[nH]1, CC[C@H](C)C(=O)O[C@H]1C[C@@H](C)C=C2C=C[C@H](C)[C@H](CC[C@@H]3C[C@@H](O)CC(=O)O3)[C@H]21, Cn1c(=O)c2c(ncn2C)n(C)c1=O
